Screens: PubChem, several laboratories
The list is not random: actives were taken first. Their share in the collection is about 4.5%.
Mtb FBA inh: inhibitors of M. tuberculosis fructose-bisphosphate aldolase; P9WQA3; purified M. tuberculosis FBA, fluorescence read-out; inhibition, % at 1 µM; actives 2.3% (n = 360,000); AID 588726; in the data active means inhibition above about 27%;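 further: 0% = vehicle and 100% = reference inhibitor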
Target sequence (P9WQA3 whole entry, looked up): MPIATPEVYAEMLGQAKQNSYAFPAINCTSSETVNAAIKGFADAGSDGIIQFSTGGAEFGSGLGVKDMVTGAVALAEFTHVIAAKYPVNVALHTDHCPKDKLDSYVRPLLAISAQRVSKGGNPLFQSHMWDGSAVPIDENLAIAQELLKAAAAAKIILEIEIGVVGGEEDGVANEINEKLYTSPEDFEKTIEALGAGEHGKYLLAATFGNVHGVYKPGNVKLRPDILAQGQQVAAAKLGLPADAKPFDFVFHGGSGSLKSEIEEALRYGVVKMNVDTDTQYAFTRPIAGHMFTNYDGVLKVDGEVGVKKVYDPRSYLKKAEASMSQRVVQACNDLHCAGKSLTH
PrPC surface inh: reduces human prion protein on the cell surface; cell surface PrPC, TR-FRET read-out; actives 0.43% (n = 370,000); inhibition, % at 13.8 µM; P04156; AID 720596; in the data active means inhibition above about 24%; further: 0% = median of the test wells and 100% = reference compound wells
GDH-TPI inh: counter-screen for M. tuberculosis FBA inhibitors: GDH-TPI coupled enzymes. GDH-TPI coupled enzyme counterscreen, NADH absorbance. inhibition, % at 4.8 µM. actives 1.2% (n = 360,000); in the data active means inhibition above about 30%;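 further: 0% = DMSO wells and 100% = wells lacking the enzyme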
PrP 5UTR inh: inhibition of PrP 5' UTR reporter expression; cell-based PrP 5' UTR mRNA reporter, plate reader; actives 0.35% (n = 340,000); inhibition, % (test concentration not listed); in the data active means inhibition above about 52%; further: 0 = median of the neutral control wells
BJeLR viability: BJeLR cell viability loss; BJeLR (HRASV12) viability, CellTiter-Glo ATP luminescence, 48 h; inhibition, % (no concentration beside the values); actives 0.17% (n = 300,000); in the data active means inhibition above about 50%
PfHsp40 yeast: compounds rescuing yeast from Plasmodium falciparum HSP40 toxicity; S. cerevisiae expressing PfHsp40, growth rescue, ATP luminescence; growth rescue, % at 12.5 µM; actives 0.68% (n = 340,000); in the data active means growth rescue above about 28%, passing the limit was not always enough;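 further: yeast W303a lacking pdr1 and pdr3 grown in galactose medium; growth measured after three days at 30 °C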
* = called active by the depositor; . = no result given; + = active, no number.

SMILES	Mtb FBA inh	PrPC surface inh	GDH-TPI inh	PrP 5UTR inh	BJeLR viability	PfHsp40 yeast
COc1ccc(CN2C[C@]3(C=C(C)Cn4c(=O)n(-c5ccccc5)c(=O)n43)N(C(=O)OCc3ccccc3)C2=NC(=O)c2ccccc2)c(OC)c1	.	8.9	.	.	.	.
O=[N+]([O-])c1ccc(N2CCCCC2)cc1	-7.0	-6.4	6.1	-36.0	9.1	-0.3
COc1cc(C(=O)Nc2cccc(-c3nncn3C)c2)cc(OC)c1OC	-1.4	2.7	7.7	-19.8	2.2	-1.4
O=C(NCc1ccco1)c1cc2ccc(O)cc2oc1=O	+	-3.2	5.1	-27.2	28.6	-3.9
CCOC(=O)c1sc(=S)n(-c2ccc(OC)cc2)c1C	-0.7	-9.2	15.6	.	9.3	.
COCCNC(=S)N(CCCO)Cc1cc2cc3c(cc2[nH]c1=O)OCO3	-0.8	-1.8	4.4	.	.	.
COc1ccccc1-c1c(C)oc2c(CN3CCN(C)CC3)c(O)ccc2c1=O	143.3*	0.9	20.7	-11.0	-0.2	0.3
Cn1c(CC(=O)Nc2ccc(Cl)c(Cl)c2)n[nH]c1=S	55.4*	-2.8	-1.2	5.2	.	0.5
C/C(=N\NC(=O)c1c([N+](=O)[O-])c(C)nn1C)c1ccc(NC(=O)C2CCCC2)cc1	-0.8	3.5	7.7	66.6*	42.0	-0.6
COc1ccc(CNC(=O)c2cc3c(=O)n4cccc(C)c4nc3n(CC3CCCO3)c2=N)cc1 (centres undefined)	14.5	-40.6	4.3	-1.3	6.3	-0.5
O=C(N/N=C/c1ccncc1)c1cc([N+](=O)[O-])cc([N+](=O)[O-])c1	-2.9	7.2	10.3	4.3	1.6	-0.8
OCCCn1c(C2CCCN2c2nc(-c3ccc(F)cc3)cs2)nc2cc(C(F)(F)F)ccc21 (centres undefined)	-7.4	-0.9	-4.3	-15.7	-9.6	145.2*
O=C(Cc1ccccc1)NC1CCCc2c1cnn2-c1ccc(F)cc1F (centres undefined)	.	7.2	.	.	.	.
Cc1c(C)c2cc(Cl)c(O)c(CN3CCN(C)CC3)c2oc1=O	+	-1.1	27.7	-1.7	-3.2	-1.6
CCOC(=O)c1ccccc1NC(=O)c1cc2sccc2n1C	6.9	2.5	31.6*	-2.5	1.1	-0.5
Cc1ccc2nc(Nc3nc(-c4ccccc4)cc(=O)[nH]3)nc(C)c2c1	2.3	8.7	16.6	-7.6	6.8	-1.1
CC1CCc2sc(NC(=O)c3ccc(N4C(=O)CCC4=O)cc3)c(C(N)=O)c2C1 (centres undefined)	-0.4	-6.3	3.4	-18.6	-7.7	-1.4
O=C(N/C(=C\c1ccc(Br)cc1)c1nc2ccccc2[nH]1)c1ccco1	2.4	9.5	47.2*	-37.9	0.3	0.0
CC(=O)c1ccc(Nc2cc(C)nc3nc(C)nn23)cc1	-0.7	-2.6	30.7*	-36.5	-7.2	-0.1
COc1ccc(/C=C(/C#N)C(=O)Nc2cccc(C)c2C)cc1C(=O)O	0.4	2.1	36.7*	-22.1	8.2	-1.6
CC(/C=C/c1ccccc1)=N\Nc1nc(-c2ccccc2)cs1	1.7	-1.2	31.6*	-13.0	-0.6	0.7
CCC[C@H]1[C@@H](NS(=O)(=O)c2ccccc2[N+](=O)[O-])CC[C@@]23CCCN2C(=O)CCC[C@@H]13	.	-4.6	.	.	.	.
CCOC(=O)c1c(N)n(CCN2CCCCC2)c2nc3ccccc3nc12	163.6*	-7.3	17.1	-20.9	8.0	11.1
COc1ccc(C(=O)/C=C/c2cccc(OCc3ccccc3)c2)cc1CSCC(=O)O	0.6	0.2	16.7	-24.8	2.7	-1.6
C=C1C(=O)c2sccc2C(c2ccc(OC)c(OC)c2)C1COC(C)=O (centres undefined)	5.3	96.3*	9.6	4.7	.	5.0
SMILES	Mtb FBA inh	PrPC surface inh	GDH-TPI inh	PrP 5UTR inh	BJeLR viability	PfHsp40 yeast
Cc1ccc2ncc(NC(=O)c3ccc(F)cc3)c(=O)n2c1	-1.0	-6.4	33.0*	-36.4	1.6	-0.5
CC1(C(=O)NS(=O)(=O)c2cccc(OC(F)F)c2)CCN1C(=O)CC(c1ccccc1)c1ccccc1 (centres undefined)	0.1	3.0	6.6	.	.	.
O=C(NCc1cccnc1)c1ccc([N+](=O)[O-])cc1	2.3	-19.3	-6.5	-10.1	-3.5	-0.2
CCCCCCCCCC[n+]1cccc2c3ccccc3ccc21	29.1*	24.1	4.1	-16.8	59.7*	133.2*
O=C1Nc2ccc(S(=O)(=O)N3CCCC3)c3cccc1c23	6.1	-11.5	15.0	-17.0	4.3	-0.3
Cc1cc(N=O)no1	.	-14.1	.	.	.	.
